Laboratory results as given in PubChem BioAssay (NCI).
This is part of a sample that, as a whole, favours compounds with a hit. Of some 83,000 tested, about 20% had one in any assay.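 Testing used 96-well plates and a 48-hour single-concentration exposure. Example: -40 means 40% of the starting cells died.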 The source made the active and inactive calls. The calls were made as follows: active = growth percent below 10; inactive = the rest.

Legend:
Experiment in all cases: NCI-60 one-dose screen, 48 h (100 = growth as untreated, 0 = no growth, -100 = all killed)
Conditions in all cases: 10 µM unless noted
[1] = test system: NCI-H23 lung
[2] = test system: NCI-H226 lung
[3] = test system: NCI-H322M lung
[4] = test system: HOP-62 NSCLC
[5] = test system: NCI-H460 lung
[6] = test system: HOP-92 NSCLC
[7] = test system: NCI-H522 lung
[8] = test system: A549/ATCC NSCLC
[9] = test system: 786-0 renal
[10] = test system: COLO 205 colon
[11] = test system: DU-145 prostate
[12] = test system: K-562 leukemia
[13] = test system: MALME-3M melanoma
[14] = test system: MDA-MB-231 breast
[15] = test system: RXF 393 renal
[16] = test system: SF-268 CNS
[17] = test system: SF-295 CNS
[18] = test system: SF-539 CNS
[19] = test system: UACC-257 melanoma
[20] = test system: M14 melanoma

Measured: growth

COc1cc2ncnc(Nc3cccc(Cl)c3F)c2cc1OC(=O)N1CCN(C)C[C@H]1C
inactive: [1] 92% | [2] 75.7% | [3] 10.5% | [4] 61.8% | [5] 90.2% | [6] 51.9% | [7] 16.2% | [8] 40.8% | [9] 75.6% | [10] 79.5% | [11] 65% | [12] 60.9% | [13] 106% | [14] 78.7% | [15] 67.9% | [16] 73.4% | [17] 83.7% | [18] 84.1% | [19] 68.8% | [20] 84.9%

COc1cc2ncnc(Nc3ccc(F)c(Cl)c3)c2cc1NC(=O)/C=C/CN1CCCCC1
active: [1] -54.1% | [2] -83.4% | [3] -1.5% | [4] -51.9% | [5] -69.9% | [6] -83.6% | [7] -56.9% | [8] -76.9% | [9] -81.7% | [10] -76.6% | [11] -42.7% | [12] -28.5% | [13] -80.7% | [14] -68.7% | [15] -92.1% | [16] -74.5% | [17] -55% | [18] -89.9% | [19] -77% | [20] -72%

CCNC(=O)Nc1nc2ccc(Oc3ccnc(C(=O)NC)c3)cc2s1
active: [12] 8.24%
inactive: [1] 90.1% | [2] 84.5% | [3] 102% | [4] 76.1% | [5] 73.4% | [6] 70.6% | [7] 56.6% | [8] 62.4% | [9] 88.3% | [10] 56.1% | [11] 103% | [13] 67.3% | [14] 73% | [15] 103% | [16] 92.8% | [17] 70.5% | [18] 77.6% | [19] 87.1% | [20] 40.7%

CCCCCCCCCNCCCCCCCCC
inactive: [1] 40.4% | [2] 69.6% | [3] 113% | [4] 76.3% | [5] 103% | [8] 99.3% | [9] 66.5% | [11] 76.5% | [13] 18.4% | [14] 66.3% | [15] 50.5% | [16] 79.8% | [17] 66.6% | [18] 56.7% | [19] 67.2%
active: [6] 8.18% | [7] -3.05% | [10] -92.8% | [12] 5.9% | [20] -48.6%

CC/C=C\C[C@H]1C/C=C2/C(=O)C=C[C@@H]2C/C=C\CCCC(=O)O1
inactive: [3] 16.7% | [4] 44.2%
active: [1] -12.5% | [2] -54.8% | [5] -33.7% | [6] -36.6% | [7] -45.1% | [8] -25.2% | [9] -79.9% | [10] -13.1% | [11] -10.9% | [12] 1.56% | [13] -15.3% | [14] 1.26% | [15] -57.1% | [16] -0.852% | [17] -19.8% | [18] 5.18% | [19] -12.7% | [20] -17.4%

CNC(=O)c1cc(Oc2ccc(NC(=O)Nc3cc(C(C)(C)C)nn3-c3ccc4ncccc4c3)c(F)c2)ccn1
active: [1] -49.5% | [2] -15.9% | [3] -17.8% | [4] -41.4% | [5] -40.8% | [6] -10.8% | [7] -47.7% | [8] -16.1% | [9] -16.7% | [10] -78.1% | [11] -22.1% | [12] -7.14% | [13] -59.5% | [14] -9.49% | [15] -71% | [16] -19.8% | [17] -13.1% | [18] -66.4% | [19] -24.3% | [20] -71.4%

Cc1cccc(C)c1N1C(c2ccccc2)=NNC12C=CC(=O)c1c(O)cccc12 (stereo not given)
inactive: [1] 30.6% | [2] 94.6% | [3] 99.3% | [4] 39.4% | [5] 98.2% | [6] 115% | [7] 54.6% | [8] 62.4% | [9] 105% | [10] 97.7% | [11] 93.7% | [12] 46.5% | [13] 62.7% | [14] 91.9% | [15] 105% | [16] 84.3% | [17] 61.3% | [18] 67.1% | [19] 58.5% | [20] 54.2%

CCS(=O)(=O)N1CCN(c2ccc(Nc3ncc(C(N)=O)c(NC4CC4)n3)cc2)CC1
inactive: [1] 75.9% | [2] 73.1% | [3] 79.4% | [4] 59.3% | [5] 60.3% | [6] 87.4% | [7] 59.2% | [8] 62.2% | [9] 89% | [11] 88.5% | [12] 56.4% | [13] 76.7% | [14] 69.6% | [15] 25.8% | [16] 75.5% | [17] 61.9% | [18] 53.5% | [19] 101% | [20] 59.5%
active: [10] 1.91%

CC(=O)O[C@]1(C)C[C@H](O)[C@]2(O)C=CO[C@H](O[C@@H]3O[C@H](CO)[C@@H](O)[C@H](O)[C@H]3O)[C@@H]21
inactive: [1] 99.3% | [2] 96.7% | [3] 101% | [4] 95.2% | [5] 110% | [6] 129% | [7] 95.4% | [8] 105% | [9] 93.2% | [10] 108% | [11] 102% | [12] 97.3% | [13] 97.5% | [14] 98.5% | [15] 109% | [16] 94.3% | [17] 90.9% | [18] 97.5% | [19] 109% | [20] 98.6%

Cc1c(CN2CCN(C(=O)[C@H](C)O)CC2)sc2c(N3CCOCC3)nc(-c3cnc(N)nc3)nc12
active: [1] 6.62% | [2] -4.64% | [3] -26.1% | [4] -10.3% | [5] 3% | [6] -24.6% | [7] -12.2% | [8] -20.8% | [9] -19% | [10] -32.3% | [11] 8.38% | [13] -52.3% | [14] 7.09% | [15] -40.1% | [17] -45% | [18] -47.5% | [19] -34.3% | [20] -21.4%
inactive: [12] 17.6% | [16] 12.1%

Cc1ccc(NC(=O)Nc2ccc(Nc3ncnc4sc5c(c34)CCOC5)cc2)cc1Cl
inactive: [1] 99.9% | [2] 94.9% | [3] 103% | [4] 74.6% | [5] 108% | [6] 91.6% | [7] 60.9% | [8] 85.8% | [9] 110% | [10] 102% | [11] 114% | [12] 108% | [13] 98.2% | [14] 88.5% | [15] 95.5% | [16] 103% | [17] 96% | [18] 84.4% | [19] 88.8% | [20] 99.1%

CC(=O)NCC(=O)N1[C@@H]2CC[C@H]1c1ccc(Nc3ncc(C(F)(F)F)c(NC4CCC4)n3)cc12
active: [6] -1.13% [2.5 µM] | [10] -22.6% [2.5 µM] | [15] -12.8% [2.5 µM]
inactive: [1] 27.9% [2.5 µM] | [2] 42.8% [2.5 µM] | [3] 14.2% [2.5 µM] | [4] 23% [2.5 µM] | [5] 16.3% [2.5 µM] | [7] 46.1% [2.5 µM] | [8] 34% [2.5 µM] | [9] 42.4% [2.5 µM] | [11] 41.7% [2.5 µM] | [12] 44.8% [2.5 µM] | [13] 46.3% [2.5 µM] | [14] 38.1% [2.5 µM] | [16] 38.6% [2.5 µM] | [17] 60% [2.5 µM] | [18] 11.2% [2.5 µM] | [19] 59.8% [2.5 µM] | [20] 26.9% [2.5 µM]

C=CC(=O)Nc1cccc(Oc2nc(Nc3ccc(N4CCN(C)CC4)cc3)nc3ccsc23)c1
active: [2] -2.55% | [3] 4.69% | [4] -62% | [5] -59.8% | [6] -70.8% | [7] -77.1% | [8] -74.1% | [9] -84% | [10] -83.3% | [11] -48.4% | [12] -25.6% | [13] -84.2% | [14] -58% | [15] -83.9% | [16] 3.11% | [18] -92.9% | [19] -80.8% | [20] -81%
inactive: [1] 32.2% | [17] 23.9%

COc1cc2c(Oc3ccc(NC(=O)C4(C(=O)Nc5ccc(F)cc5)CC4)cc3F)ccnc2cc1OCCCN1CCOCC1
inactive: [1] 10.1% | [2] 12.3% | [11] 16.4% | [16] 11.6%
active: [3] -1.77% | [4] -13.5% | [5] -40.8% | [6] -58.2% | [7] -57% | [8] -77.1% | [9] -75.7% | [10] -71.3% | [12] -12.1% | [13] -71.6% | [14] -60.3% | [15] -94.5% | [17] -82.9% | [18] -90.5% | [19] -85.3% | [20] -65.9%

COc1cc(OC)c(/C=C/S(=O)(=O)Cc2ccc(OC)c(NCC(=O)O)c2)c(OC)c1
active: [5] 1.56% | [7] -18% | [8] 9.08% | [10] -62.1% | [11] 7.91% | [12] 8.38% | [18] -17.1%
inactive: [1] 31.9% | [2] 61.1% | [3] 47.1% | [4] 12.6% | [6] 43.9% | [9] 21.9% | [13] 54.6% | [14] 39.7% | [15] 36.9% | [16] 30.3% | [17] 15.5% | [19] 48.7% | [20] 12.6%
